This excerpt belongs to a sample that is enriched for hits.
FAK blocker: inhibitors of human focal adhesion kinase. biochemical FAK kinase activity assay. inhibition, %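 (tested at 7 µM)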. hit rate 0.84% among 97,000. AID 727; in the data active = inhibition above about 19%;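 note: 0% = DMSO and 100% = reference compound high control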
CD11b adhes enh: CD11b/CD18-fibrinogen binding enhancement | activation, % at 10 µM | hit rate 0.07% among 93,000 | AID 1499 | P05107+P11215 | K562 CD11b/CD18 adhesion to fibrinogen, ATPlite luminescence;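 active = 10 µM primary screen giving 50% or more activity, confirmed by 40% or more on retest at that dose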
PTK2B oligo ant: blocks oligomerization of human Pyk2 in cells; Q293 cells, Pyk2 FERM NanoBiT luminescence; active compounds read low; z-score (the deposit names both 25 µM and 10 µM); hit rate 0.83% among 99,000; AID 1347419;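 active = Z-score of -3 or lower, scaled per plate to the spread of control and sample wells; inactive = z-score above -3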;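 note: negative z-score means lost luminescence so less FERM oligomerization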
Target sequence (Q14289 whole entry, looked up): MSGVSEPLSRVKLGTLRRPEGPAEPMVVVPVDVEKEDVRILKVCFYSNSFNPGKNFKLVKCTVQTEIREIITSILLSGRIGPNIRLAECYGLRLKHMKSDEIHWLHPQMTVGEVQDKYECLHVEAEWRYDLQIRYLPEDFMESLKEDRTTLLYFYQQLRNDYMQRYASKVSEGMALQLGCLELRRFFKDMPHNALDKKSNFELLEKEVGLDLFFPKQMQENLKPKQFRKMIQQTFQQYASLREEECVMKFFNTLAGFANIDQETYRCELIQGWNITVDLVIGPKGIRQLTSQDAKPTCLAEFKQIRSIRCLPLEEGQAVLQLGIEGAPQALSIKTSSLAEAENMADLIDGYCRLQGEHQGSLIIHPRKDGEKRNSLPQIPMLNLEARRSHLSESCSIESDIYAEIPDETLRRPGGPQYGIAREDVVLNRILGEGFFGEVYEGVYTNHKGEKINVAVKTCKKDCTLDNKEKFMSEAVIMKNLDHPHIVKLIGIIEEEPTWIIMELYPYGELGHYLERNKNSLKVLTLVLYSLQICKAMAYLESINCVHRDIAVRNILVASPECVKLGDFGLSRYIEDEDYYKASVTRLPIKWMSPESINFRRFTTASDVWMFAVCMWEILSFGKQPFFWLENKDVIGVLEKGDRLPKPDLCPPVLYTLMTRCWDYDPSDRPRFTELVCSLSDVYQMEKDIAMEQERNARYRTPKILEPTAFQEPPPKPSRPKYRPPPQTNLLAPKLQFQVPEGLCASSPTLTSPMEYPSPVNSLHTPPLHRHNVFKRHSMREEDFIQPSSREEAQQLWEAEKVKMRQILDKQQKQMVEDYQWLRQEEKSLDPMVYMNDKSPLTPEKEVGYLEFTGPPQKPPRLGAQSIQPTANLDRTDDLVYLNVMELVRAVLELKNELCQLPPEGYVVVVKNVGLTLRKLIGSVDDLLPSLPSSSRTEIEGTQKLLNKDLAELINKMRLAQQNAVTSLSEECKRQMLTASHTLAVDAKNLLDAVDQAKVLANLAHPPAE
CD11b adhes inh: inhibitors of human CD11b/CD18 binding to fibrinogen. K562 CD11b/CD18 adhesion to fibrinogen, ATPlite luminescence; Mn2+ added to activate the integrin. inhibition, % at 10 µM. hit rate 0.54% among 93,000. AID 1497;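 active = primary inhibition of 50% or more at 10 µM, then 40% or more on retest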
D1 mod: D1 dopamine receptor (human) allosteric modulation | B-score at 10 µM | hit rate 5.9% among 58,000 | P21728 | HEK293 D1, CRE-luciferase, dopamine EC30 potentiation; actives deviate in either direction;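 active = luminescence count or its row- and column-corrected plate score outside the 99.7% band of the plate's sample wells, on either side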
hDAT+cocaine: modulates human dopamine transporter uptake under cocaine; Q01959; LLC-PK1 hDAT cells, [14C]-dopamine uptake with cocaine IC80; actives deviate in either direction; B-score at 10 µM; hit rate 1.3% among 110,000;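 active = Z score or B-score, a plate-position-corrected score, falls beyond the plate's 99.7% confidence bounds, in either direction; inactive = both scores lie inside the 99.7% bounds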;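 note: scored against the spread of the other compound wells on the same plate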
D1 mod confirm: D1 receptor (human) allosteric modulation, confirmed | shares compounds with D1 mod | HEK293 D1 CRE-luciferase, dopamine EC30 potentiation; active compounds read high | luminescence at 10 µM | hit rate 88% among 2,200;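 active = luminescence in either of two replicates above the same-plate mean plus 3 SD of the low-dose dopamine control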
D1 no dopamine: D1 (human) signaling in absence of dopamine; luminescence at 10 µM; AID 646; shares compounds with D1 mod; hit rate 0.8% among 1,900; HEK293 D1 CRE-luciferase, luminescence, no dopamine; active compounds read high; in the data active = luminescence above about 3900
Isoprot counter: alters isoproterenol CRE-luciferase response in HEK293 cells; calls only at 10 µM; shares compounds with D1 mod; hit rate 63% among 2,200; HEK293 D1 CRE-luciferase, isoproterenol EC30 counter-screen; AID 647;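 active = luminescence in either replicate above plate mean of wells with a partly effective reference agonist dose plus 3 SD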;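 note: isoproterenol raises cAMP through native beta-adrenoceptor Gs so signal bypasses D1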
* = called active by the depositor; i = inactive; nt = no result given; + = active, no number.

SMILES | FAK blocker | CD11b adhes enh | PTK2B oligo ant | CD11b adhes inh | D1 mod | hDAT+cocaine | D1 mod confirm | D1 no dopamine | Isoprot counter
CCc1cccc(NC(=O)c2ccc(Br)o2)c1 | 1 | 1 | -0.59 | 3 | -1.2 | 4.9* | nt | nt | nt
c1ccc(CN(CC2=NCCN2)c2ccccc2)cc1 | nt | nt | nt | nt | -0.06 | -0.55 | nt | nt | nt
COc1ccc(S(=O)(=O)n2nc(OCc3cccs3)cc2N)cc1 | nt | nt | nt | nt | nt | -0.49 | nt | nt | nt
CCNc1nc(NCC)nc(SCCOC(=O)Nc2ccc(Cl)cc2Cl)n1 | nt | nt | -1.1 | nt | nt | nt | nt | nt | nt
CCCCCC(=O)N1CC2(CC(c3cccc(NC(=O)CC)c3)=NO2)C[C@H]1C(N)=O (some centres not stated) | nt | nt | nt | nt | nt | -0.14 | nt | nt | nt
COc1ccc(CN2C(=O)c3cccnc3C2O)cc1 (configuration not stated) | -1 | 16 | -0.25 | -15 | nt | -1.7 | nt | nt | nt
COC(=O)c1ccc(Cn2cnc3c(sc4nc(N5CCOCC5)c5c(c43)CCCC5)c2=O)o1 | nt | 88 | -0.57 | 16 | 6.8* | 0.57 | 8596* | 1424 | +
Cc1ccc(NC2c3ccccc3C(=O)N2CCN2CCOCC2)cc1 (configuration not stated) | -1 | -2 | nt | -8 | nt | -1.5 | nt | nt | nt
Nc1nc(C2CC2)c(Sc2sc(N)nc2C2CC2)s1 | 2 | nt | 0.74 | nt | 10* | 0.23 | 11736* | 1620 | +
Cc1ccc(C(C#N)c2ccc(C(=O)c3ccc(F)cc3)cc2)cc1 (configuration not stated) | -1 | -6 | -1.9 | 95 | nt | -0.035 | nt | nt | nt
CCOC(=O)c1cccnc1SCc1cc(=O)n2ccccc2n1 | 5 | -2 | -0.15 | -4 | 4.4* | 1 | 10728* | 1604 | +
O=S(=O)(c1ccccc1C(F)(F)F)N1CCOCC1 | -7 | -4 | 0.93 | 2 | 4.9* | -0.0052 | 4520 | 1508 | i
Cn1c(=O)c2c(nc(SCCCC#N)n2Cc2c(F)cccc2Cl)n(C)c1=O | 0 | -1 | nt | 8 | 5.8* | 0.1 | 7192* | 1824 | +
CC(=O)Nc1cc(C(=O)N2CCCC2)ccc1S(=O)(=O)c1ccc(Cl)cc1 | 0 | -3 | -0.07 | -4 | nt | -1 | nt | nt | nt
O=C(NCc1ccco1)c1cccnc1-c1nc2ccccc2s1 | 2 | 4 | 0.95 | -39 | 5.9* | nt | 11260* | 1740 | +
COc1ccc2nc(NC(=O)C3CCCN(S(=O)(=O)c4cccs4)C3)sc2c1 (configuration not stated) | 8 | 3 | -0.39 | 2 | nt | 0.64 | nt | nt | nt
O=c1[nH]c(SCc2ccccc2Cl)nc2c1cnn2-c1ccccc1 | nt | 0 | nt | 2 | 7.6* | -0.092 | 6188 | nt | +
Cn1ccnc1Sc1nc(Nc2cccc(Cl)c2)nc(N2CCOCC2)n1 | -2 | -2 | -1.9 | -2 | 8.4* | 1.5 | 15596* | 1596 | +
Cc1cnc(N)c2c(=O)oc3ccccc3c12 | 16 | -3 | nt | -6 | 9.8* | -1.6 | 17776* | nt | +
CC1CCCC(C)N1c1nnc(N)s1 (configuration not stated) | nt | nt | nt | nt | -0.0033 | nt | nt | nt | nt
CCOc1ccc(-c2noc(-c3cccnc3)n2)cc1OC | 6 | 2 | -0.79 | 0 | 4.3* | nt | 10956* | 1728 | i
COc1ccccc1N/C(=N/S(=O)(=O)c1ccc(Cl)cc1)c1ccccc1 | 3 | -4 | -1.8 | -45 | nt | -1.2 | nt | nt | nt
NC(=O)COc1c(-c2ccccc2)oc2ccccc2c1=O | 1 | -3 | 0.47 | -6 | 2.6* | -0.68 | 15448* | 1588 | +
Cc1cc(NCCCn2ccnc2)n2c(nc3ccccc32)c1C#N | 0 | 13 | -0.72 | -29 | 3.9* | -0.018 | 7832* | 1564 | i
CC1CCc2cc(F)ccc2N1C(=O)c1ccc2c(c1)OCO2 (configuration not stated) | -7 | -1 | -0.87 | -2 | -0.29 | -0.62 | nt | nt | nt
SMILES | FAK blocker | CD11b adhes enh | PTK2B oligo ant | CD11b adhes inh | D1 mod | hDAT+cocaine | D1 mod confirm | D1 no dopamine | Isoprot counter
CN1C(=S)SC(C)(C)C1/[N+]([O-])=C/c1cccnc1 (configuration not stated) | -3 | -2 | -0.38 | -17 | 7.5* | 0.74 | 5660 | 1560 | i
Cn1nc(C(F)(F)F)c(C(=O)Nc2ccc(F)cc2F)c1Sc1ccc(C(F)(F)F)cc1 | -3 | nt | -0.7 | nt | nt | -1 | nt | nt | nt
CCOC(=O)N1CCN(C(=O)C2CCC(C(=O)N3CCN(C(=O)OCC)CC3)CC2)CC1 (configuration not stated) | -2 | nt | nt | nt | -0.46 | nt | nt | nt | nt
c1ccc(-c2nc(-n3ccnc3)nc(-n3ccnc3)n2)cc1 | nt | 3 | -1.7 | 6 | 2.8 | 1.8 | nt | nt | nt
CCn1c2ccccc2c2nc3cc(S(=O)(=O)N4CCOCC4)ccc3nc21 | -2 | -4 | -1.6 | 57* | 6.5* | nt | 15708* | 1656 | +
CCOc1cc(CN2CCCCC2)ccc1OC | 0 | 4 | -0.05 | -3 | -3.5 | 0.059 | nt | nt | nt
COc1nc(NCc2ccco2)nc(N2CCC(C)CC2)n1 | -2 | 1 | -0.45 | -1 | 10* | 1.1 | 15736* | 1680 | +
O=C(OCCN1C(=O)c2ccccc2C1=O)c1cc(S(=O)(=O)N2CCOCC2)ccc1Cl | 7 | 11 | -0.78 | -3 | 3.4* | 0.75 | 9076* | 1544 | +
Cc1cccc(-n2ncc3c(NCc4ccccc4)ncnc32)c1 | nt | -3 | nt | -5 | -0.79 | 2 | nt | nt | nt
Cc1c(C#N)c2ccccc2n1CC(=O)NCC1CCCO1 (configuration not stated) | -7 | 2 | 0.98 | -9 | 3.8* | -0.15 | 5268 | 1692 | i
Cc1cccc(-c2noc(CCCC(=O)N3CCOCC3)n2)c1 | -3 | -1 | 0.93 | 4 | nt | -0.17 | nt | nt | nt
O=c1c2ccccc2n(Cc2ccc(Cl)cc2)c(=O)n1Cc1ccco1 | nt | nt | -2.1 | nt | 8.5* | -0.65 | 16764* | 1488 | +
CCC1(CC)Cc2ccccc2-c2nc(CN3CCOCC3)[nH]c(=O)c21 | -3 | -2 | -1.4 | 8 | 18* | 0.18 | 22860* | 1804 | +
CCCNC(=O)NC(=O)COC(=O)c1ccc(OC)c(S(=O)(=O)N2CCCc3ccccc32)c1 | -1 | -1 | -2.5 | -7 | 1.7 | 0.18 | nt | nt | nt
CC(=O)Oc1c(Cl)c(N2CCOCC2)c(OC(C)=O)c2ccccc12 | nt | 4 | -0.91 | 8 | 3.1* | -0.2 | 5620* | 1464 | i
